Assay results reported in PubChem BioAssay (NCATS).
Results filed as inconclusive are left out. Activity calls are given as the source filed them. Unless noted, calls come from the whole dose curve; as a rule, active = well fitted curve in the direction sought with a large enough effect; inconclusive = small, poorly fitted or top-dose-only effect, or another doubt; inactive = no such curve, though single readings can be large; an effect the other way counts as inactive or inconclusive.

How the values were obtained:
[1] = qHTS assay for measurement of the activity of small molecule inhibitors on Zika virus induced Caspase-3 activity in human iPSC derived neural progenitor cells (hNPCs) (AID 1224857); note: nearly all actives have a fitted effect of over 65% in size
Method in brief: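 Quantitative HTS format: human iPSC neural progenitors, 1 h compound pretreatment, ZIKV 2 FFU/cell for 6 h at 37 C. Percent inhibition derived from luminescent caspase-3/7 signal between uninfected and infected controls.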

[2] = qHTS assay for measurement of the activity of small molecule inhibitors on Zika virus induced Caspase-3 activity in human astrocytoma cells (AID 1224859)
Method in brief: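 Readout is luminescence from Caspase-Glo 3/7 added after a 6 h ZIKV infection (2 FFU/cell) of compound-pretreated (1 h) SNB-19 cells; data expressed as % inhibition versus uninfected and infected wells.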

[3] = Natriuretic polypeptide receptor (hNpr1) antagonism - Pilot counterscreen GloSensor control cell line (AID 1347045; calls by dose curve; note: series mostly up to about 38 µM)
Method in brief: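 Control counterscreen: luciferase cGMP-biosensor HEK293 cells (no Npr1) received compound for 30 min at room temperature after GloSensor substrate loading. Luminescence was measured before and 20 min after soluble guanylyl cyclase activation by 50 uM nitroprusside.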

[4] = target: Atrial natriuretic peptide receptor 1 (Homo sapiens) (UniProt P16066); assay: Natriuretic polypeptide receptor (hNpr1) antagonism - Pilot screen (AID 1347049; calls by dose curve;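 note: HEK293 cells with hNpr1 and GloSensor cGMP luciferase stimulated by 0.1 nM hNppA; agonist-evoked cGMP luminescence read 20 min after hNppA addition; series mostly up to about 58 µM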)
Sequence of Atrial natriuretic peptide receptor 1 (Homo sapiens) (P16066 whole entry, looked up): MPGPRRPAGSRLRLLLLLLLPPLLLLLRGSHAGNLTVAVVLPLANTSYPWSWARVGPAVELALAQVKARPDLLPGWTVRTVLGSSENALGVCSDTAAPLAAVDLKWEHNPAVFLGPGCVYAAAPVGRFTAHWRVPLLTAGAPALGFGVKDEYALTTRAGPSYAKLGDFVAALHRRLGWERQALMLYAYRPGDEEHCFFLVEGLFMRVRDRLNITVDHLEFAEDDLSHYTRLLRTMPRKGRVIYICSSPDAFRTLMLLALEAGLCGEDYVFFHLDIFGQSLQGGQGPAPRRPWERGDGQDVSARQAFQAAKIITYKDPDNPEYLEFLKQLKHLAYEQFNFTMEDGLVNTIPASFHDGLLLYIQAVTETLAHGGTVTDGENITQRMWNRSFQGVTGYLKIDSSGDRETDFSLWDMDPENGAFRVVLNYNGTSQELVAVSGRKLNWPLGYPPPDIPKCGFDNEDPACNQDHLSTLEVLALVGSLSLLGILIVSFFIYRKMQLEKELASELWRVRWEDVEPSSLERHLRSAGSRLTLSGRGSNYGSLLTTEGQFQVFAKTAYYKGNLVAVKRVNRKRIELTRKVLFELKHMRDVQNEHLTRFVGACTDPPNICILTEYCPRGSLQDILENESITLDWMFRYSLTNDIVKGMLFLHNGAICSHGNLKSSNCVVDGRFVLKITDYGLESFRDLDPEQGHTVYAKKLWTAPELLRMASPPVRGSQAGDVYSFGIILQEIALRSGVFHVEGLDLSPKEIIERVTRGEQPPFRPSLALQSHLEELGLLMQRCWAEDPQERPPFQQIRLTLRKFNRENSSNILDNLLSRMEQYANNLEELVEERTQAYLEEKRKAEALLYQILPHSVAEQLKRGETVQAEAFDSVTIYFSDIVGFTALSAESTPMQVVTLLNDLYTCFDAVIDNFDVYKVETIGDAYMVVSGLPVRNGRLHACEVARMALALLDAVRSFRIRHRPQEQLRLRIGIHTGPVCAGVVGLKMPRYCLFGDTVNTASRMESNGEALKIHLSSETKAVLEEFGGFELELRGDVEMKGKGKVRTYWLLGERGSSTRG
Method in brief: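 Receptor antagonism read as cGMP-dependent luminescence in hNpr1/pGS-40F HEK293 cells: pre-read after 30 min compound exposure, post-read 20 min after hNppA agonist at 0.1 nM final, all at room temperature, protected from light; A-71915 titration as control.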

[5] = target: Atrial natriuretic peptide receptor 2 (Homo sapiens) (UniProt P20594); assay: Natriuretic polypeptide receptor (hNpr2) antagonism - Pilot subtype selectivity assay (AID 1347050; calls by dose curve)
Sequence of Atrial natriuretic peptide receptor 2 (Homo sapiens) (P20594 whole entry, looked up): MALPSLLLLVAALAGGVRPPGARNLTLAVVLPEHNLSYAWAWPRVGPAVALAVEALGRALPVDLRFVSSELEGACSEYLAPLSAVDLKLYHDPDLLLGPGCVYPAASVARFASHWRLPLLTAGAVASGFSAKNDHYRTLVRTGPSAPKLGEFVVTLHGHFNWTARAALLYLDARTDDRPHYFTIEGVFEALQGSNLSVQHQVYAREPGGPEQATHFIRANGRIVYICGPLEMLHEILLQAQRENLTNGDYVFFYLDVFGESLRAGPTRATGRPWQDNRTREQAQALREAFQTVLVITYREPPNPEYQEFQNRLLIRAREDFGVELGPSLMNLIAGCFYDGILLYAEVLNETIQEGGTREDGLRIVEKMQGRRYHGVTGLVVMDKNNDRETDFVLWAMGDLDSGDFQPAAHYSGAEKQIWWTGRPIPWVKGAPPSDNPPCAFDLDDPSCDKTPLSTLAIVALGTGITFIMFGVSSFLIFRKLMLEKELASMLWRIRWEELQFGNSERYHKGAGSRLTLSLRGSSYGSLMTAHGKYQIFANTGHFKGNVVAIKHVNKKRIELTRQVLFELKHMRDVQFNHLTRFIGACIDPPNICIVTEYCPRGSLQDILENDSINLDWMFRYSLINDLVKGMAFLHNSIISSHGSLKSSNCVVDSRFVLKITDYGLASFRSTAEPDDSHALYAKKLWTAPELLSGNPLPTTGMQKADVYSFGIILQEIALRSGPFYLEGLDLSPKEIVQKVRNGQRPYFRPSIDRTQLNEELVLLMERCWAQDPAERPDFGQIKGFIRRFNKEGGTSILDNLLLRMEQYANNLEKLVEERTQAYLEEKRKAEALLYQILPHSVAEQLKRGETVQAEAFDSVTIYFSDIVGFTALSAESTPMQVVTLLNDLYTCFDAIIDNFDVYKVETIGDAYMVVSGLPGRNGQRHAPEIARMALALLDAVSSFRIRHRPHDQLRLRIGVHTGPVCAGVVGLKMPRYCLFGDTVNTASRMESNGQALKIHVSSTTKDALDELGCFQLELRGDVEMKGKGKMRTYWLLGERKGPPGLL
Method in brief: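 Antagonist mode: compounds (LOPAC1280, seven 1:5 dilutions) added 30 min before 1 nM hNppC stimulation of hNpr2-HEK293 cGMP-sensor cells; luminescence read before and 20 min after agonist at ambient temperature.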

[6] = NS1 protein of Zika virus - qHTS assay to identify small molecule inhibitors in human HEK 293 cells (AID 1347053); note: series mostly up to about 46 µM; nearly all actives have a fitted effect of over 55% in size
Method in brief: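 Readout was TR-FRET using paired anti-NS1 antibodies after 24 h infection of HEK 293 cells with ZIKV MR766 (MOI = 0.5). Compound preceded virus by 1 h; reduced signal reflects lower NS1 expression.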

[7] = P-glycoprotein substrates identified in KB-8-5-11 adenocarcinoma cell line, qHTS therapeutic library screen (AID 1346987); note: series mostly up to about 44 µM; nearly all actives have a fitted effect of over 65% in size
Method in brief: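 Compounds are pinned in dose-response onto KB-8-5-11 cells (500 cells/well, colchicine-free medium) and left 72 h at 37 degree C. CellTiter-Glo luminescence then yields AC50 values.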

Measured: Potency

C#CCOC(=O)C1=CCCN(C)C1
not listed: [7]
inactive: all other assays above

CCCN1CCO[C@@H]2c3cc(O)ccc3OC[C@H]21
not listed: [7]
inactive: all other assays above

NC(N)=NOCCC(N)C(=O)O (configuration not stated)
not listed: [7]
inactive: all other assays above

CCCN(CCC)C1CCc2ccc(O)cc2C1 (configuration not stated)
not listed: [7]
inactive: all other assays above

CNCCc1c[nH]c2ccc(O)cc12
not listed: [7]
inactive: all other assays above

NC(CP(=O)(O)O)C(=O)O (configuration not stated)
not listed: [7]
inactive: all other assays above

c1ccc2sc(C3(N4CCCCC4)CCCCC3)cc2c1
not listed: [7]
inactive: all other assays above

C=CC(=O)NCNC(=O)C=C
inactive: [1] | [2] | [7] | [6]

NCCc1c[nH]c2ccccc12
not listed: [7]
inactive: all other assays above

COc1cc(C(O)CN)ccc1O (configuration not stated)
not listed: [7]
inactive: all other assays above

C[C@@H]1O[C@H](C[N+](C)(C)C)C[C@H]1O
not listed: [7]
inactive: all other assays above

CC(C)Oc1cccnc1N(C)C1CCN(Cc2ccccc2)CC1
not listed: [7]
inactive: all other assays above

O=S(=O)(O)C(F)(F)C(F)(F)C(F)(F)C(F)(F)F
inactive: [1] | [2] | [7] | [6]

O=C1CCCN1CC#CCN1CCCC1
not listed: [7]
inactive: all other assays above

NCc1cc(=O)[nH]o1
not listed: [7]
inactive: all other assays above

C[N+]1(C)C2CCC1CC(OC(=O)C(CO)c1ccccc1)C2 (configuration not stated)
not listed: [7]
inactive: all other assays above

Cn1cnc(CCN)c1
not listed: [7]
inactive: all other assays above

NC(=NCCC[C@H](N)C(=O)O)N[N+](=O)[O-]
not listed: [7]
inactive: all other assays above

CC(=O)[C@H]1CCC2C3CC[C@H]4C[C@H](O)CC[C@]4(C)C3CC[C@@]21C (some centres not stated)
not listed: [7]
inactive: all other assays above

OCCCBr
inactive: [1] | [2] | [7] | [6]

C=CCN1CC[C@]23CCCCC2[C@H]1Cc1ccc(O)cc13 (some centres not stated)
not listed: [7]
inactive: all other assays above

O=[N+]([O-])/N=C1\NCCN1Cc1ccc(Cl)nc1
inactive: [1] | [2] | [7] | [6]

Cc1nccc2c1[nH]c1ccccc12
not listed: [7]
inactive: all other assays above

C1CCC(NC2CCCCC2)CC1
inactive: [1] | [2] | [7] | [6]

NC(CCP(=O)(O)O)C(=O)O (configuration not stated)
not listed: [7]
inactive: all other assays above

O=C(Cc1ccc(Cl)c(Cl)c1)N1CCCCC1CN1CCCC1 (configuration not stated)
not listed: [7]
inactive: all other assays above

NC1CCc2cc(O)c(O)cc2C1 (configuration not stated)
not listed: [7]
inactive: all other assays above

O=[N+]([O-])c1c(Cl)c(Cl)cc(Cl)c1Cl
inactive: [1] | [2] | [7] | [6]

CCOCCOC(C)=O
inactive: [1] | [2] | [7] | [6]

O=C(O)Cc1cnc[nH]1
not listed: [7]
inactive: all other assays above

CC1(C)CC/C(=C/c2ccc(Cl)cc2)C1(O)Cn1cncn1 (configuration not stated)
inactive: [1] | [2] | [6]

O=S(=O)(c1ccc(Cl)cc1)c1ccc(Cl)cc1
inactive: [1] | [2] | [6]
